Compounds without any hit were thinned out: in the full panel of roughly 83,000, 20% have a hit.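 Single-concentration screen, 48 h exposure, 96-well plates. Endpoint: percent growth. Below 10 = active.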 Unmarked numbers belong to inactive results. Calls of active or inactive are those of the source.

Holding throughout (test): NCI-60 one-dose screen, 48 h (100 = growth as untreated, 0 = no growth, -100 = all killed)
The test system of one experiment is SK-MEL-2 melanoma. Particulars: 10 µM unless noted.
The next experiment concerns EKVX NSCLC. Particulars: 10 µM unless noted.
A further experiment concerns SN12C renal. Particulars: 10 µM unless noted.
The next experiment relates to UO-31 renal. Particulars: 10 µM unless noted.
The test system of another experiment is TK-10 renal. Particulars: 10 µM unless noted.
For the next experiment, the system named is ACHN renal. Particulars: 10 µM unless noted.
A further experiment has as its system CAKI-1 renal. Particulars: 10 µM unless noted.
A further experiment deals with A498 renal. Particulars: 10 µM unless noted.
The test system of the next experiment is CCRF-CEM leukemia. Particulars: 10 µM unless noted.
The subject of a further experiment is MOLT-4 leukemia. Particulars: 10 µM unless noted.
In the next experiment the test system is SR leukemia. Particulars: 10 µM unless noted.
A further experiment deals with RPMI-8226 leukemia. Particulars: 10 µM unless noted.
The next experiment has as its system OVCAR-8 ovarian. Particulars: 10 µM unless noted.
A further experiment relates to OVCAR-5 ovarian. Particulars: 10 µM unless noted.
The subject of another experiment is SK-OV-3 ovarian. Particulars: 10 µM unless noted.
The next experiment concerns IGROV1 ovarian. Particulars: 10 µM unless noted.
The test system of a further experiment is OVCAR-3 ovarian. Particulars: 10 µM unless noted.
Another experiment concerns NCI/ADR-RES ovarian. Particulars: 10 µM unless noted.
The next experiment deals with OVCAR-4 ovarian. Particulars: 10 µM.
In a further experiment the test system is HS 578T breast. Particulars: 10 µM unless noted.

`C=C(C)[C@@H]1CC[C@]2(C(=O)NCCNCCNCCN)CC[C@]3(C)[C@H](CC[C@@H]4[C@@]5(C)CCC(=O)C(C)(C)[C@@H]5CC[C@]43C)[C@@H]12`: the growth in the experiment on SK-MEL-2 melanoma is 56.4% [100 µM]; in the experiment with EKVX NSCLC, 11.4% [100 µM]; with SN12C renal it was -88.5% [100 µM] (active); in the experiment with UO-31 renal, -96.4% [100 µM] (active); in the experiment on TK-10 renal, -77.7% [100 µM] (active); with ACHN renal it was -83.3% [100 µM] (active). Besides, the growth in the experiment on CAKI-1 renal is -8.79% [100 µM] (active); in the experiment on A498 renal, 80.8% [100 µM]; in the experiment on CCRF-CEM leukemia it was -11.3% [100 µM] (active); in the experiment with MOLT-4 leukemia it was -16.3% [100 µM] (active); with SR leukemia, 4.96% [100 µM] (active); in the experiment on RPMI-8226 leukemia, -30.7% [100 µM] (active). Besides, the growth is -75% [100 µM] (active) in the experiment on OVCAR-8 ovarian; -44.1% [100 µM] (active) in the experiment with OVCAR-5 ovarian; 70.5% [100 µM] in the experiment on SK-OV-3 ovarian; -84.8% [100 µM] (active) in the experiment with IGROV1 ovarian; -72.5% [100 µM] (active) in the experiment on OVCAR-3 ovarian; -73.3% [100 µM] (active) with NCI/ADR-RES ovarian.
As for `CC[C@@](C)(NC(=O)[C@H](C)NC(=O)CCNC(=O)C(C)(C)NC(=O)[C@H](C)NC(=O)[C@@H]1CCCN1C(=O)[C@@](C)(CC)NC(=O)[C@H](Cc1ccccc1)NC(=O)C1CCCN1C(=O)C(C)(C)NC(=O)C1CCCN1C(=O)C(C)(C)NC(C)=O)C(=O)NCCC(=O)N[C@@H](CC(C)C)C(=O)NC(C)(C)C(=O)NCCC(=O)N[C@@H](CC(C)C)C(=O)NC(C)(C)C(=O)NC(C)(C)C(=O)N[C@@H](CC(C)C)C(=O)NCCC(=O)NCO` (stereo not given in full), the growth in the experiment on SK-MEL-2 melanoma was -89% (active); in the experiment on EKVX NSCLC it was -100% (active); with SN12C renal, -76.7% (active); in the experiment on UO-31 renal, -90.7% (active); with TK-10 renal, -98.9% (active); in the experiment on ACHN renal, -90.1% (active). In addition, the growth with CAKI-1 renal was -98.2% (active); in the experiment on A498 renal, -97.4% (active); with CCRF-CEM leukemia, -61.1% (active); in the experiment on MOLT-4 leukemia, -61.1% (active); with SR leukemia it was -50.9% (active); in the experiment with RPMI-8226 leukemia, -55.5% (active). Moreover, the growth is -82% (active) in the experiment with OVCAR-8 ovarian; -96.5% (active) in the experiment with OVCAR-4 ovarian; -71.9% (active) in the experiment with IGROV1 ovarian; -100% (active) in the experiment with OVCAR-3 ovarian; -60.6% (active) in the experiment with HS 578T breast; -93.3% (active) in the experiment with NCI/ADR-RES ovarian.
Regarding `COC(=O)c1cc(O)c2c(c1C(=O)OC)C[C@H]1[C@@H]3CC=C4C[C@@H](O)CC[C@]4(C)[C@H]3CC[C@]21C`, the growth in the experiment with SK-MEL-2 melanoma is 78.7%; with EKVX NSCLC, 55%; in the experiment with SN12C renal it was 71.3%; with UO-31 renal, 39.9%; with TK-10 renal, 55%; with ACHN renal it was 39.9%. The growth with CAKI-1 renal was 26.2%; with A498 renal, 49.8%; in the experiment with CCRF-CEM leukemia, 37.8%; in the experiment on MOLT-4 leukemia it was 35.6%; in the experiment with SR leukemia, 31.5%; in the experiment on RPMI-8226 leukemia it was 16.6%. Also, the growth was 63.9% in the experiment with OVCAR-8 ovarian; 83.7% in the experiment with SK-OV-3 ovarian; 72.8% in the experiment on IGROV1 ovarian; 33.2% in the experiment on OVCAR-3 ovarian; 31.5% in the experiment with HS 578T breast; 44.2% in the experiment with NCI/ADR-RES ovarian.
Take `O=C(CSc1nc2ccc([N+](=O)[O-])cc2[nH]1)Nc1cccc(Cl)c1`: the growth in the experiment on SK-MEL-2 melanoma is 7.44% (active); in the experiment with EKVX NSCLC, 16.7%; in the experiment on SN12C renal it was 6.25% (active); in the experiment with UO-31 renal, 9.96% (active); with TK-10 renal, 37.8%; in the experiment with ACHN renal it was 22.5%. Besides, the growth in the experiment on CAKI-1 renal is 17.6%; in the experiment on A498 renal, 5.48% (active); with CCRF-CEM leukemia, 16.4%; with MOLT-4 leukemia it was 7.99% (active); in the experiment with SR leukemia it was 12.7%; with RPMI-8226 leukemia, -19.6% (active). Further, the growth in the experiment on OVCAR-8 ovarian was 18.7%; in the experiment with OVCAR-4 ovarian it was 2.46% (active); with SK-OV-3 ovarian it was 29.4%; in the experiment with IGROV1 ovarian, 37.9%; in the experiment on OVCAR-3 ovarian it was 19%; in the experiment on HS 578T breast, 38.3%. The growth in the experiment with NCI/ADR-RES ovarian is 25.4%.
Regarding `Nn1c(Nc2ccc(S(=O)(=O)Nc3ncccn3)cc2)nnc(/C=C/c2c(O)ccc3ccccc23)c1=O`, the growth is 89.2% in the experiment on SK-MEL-2 melanoma; 90.9% in the experiment with EKVX NSCLC; 96.8% in the experiment with SN12C renal; 58.6% in the experiment on UO-31 renal; 120% with TK-10 renal; 91.9% in the experiment with ACHN renal. The growth is 98.4% in the experiment with CAKI-1 renal; 93.2% in the experiment on A498 renal; 79.3% with CCRF-CEM leukemia; 70.7% in the experiment with MOLT-4 leukemia; 89.7% in the experiment on SR leukemia; 72.4% in the experiment on RPMI-8226 leukemia. Further, the growth in the experiment with OVCAR-8 ovarian was 93.4%; with OVCAR-4 ovarian, 75.8%; with SK-OV-3 ovarian, 84.2%; in the experiment with IGROV1 ovarian, 82.9%; in the experiment with OVCAR-3 ovarian it was 80.1%; in the experiment with HS 578T breast, 94.9%. Further, the growth in the experiment with NCI/ADR-RES ovarian is 94.6%.
As to `COc1ccc(CC(C#N)c2ccc(Cl)cc2)cc1` (stereo not given), the growth in the experiment on SK-MEL-2 melanoma was 80%; in the experiment on EKVX NSCLC, 90%; in the experiment on SN12C renal, 99.7%; with UO-31 renal it was 102%; in the experiment on TK-10 renal, 109%; with ACHN renal it was 102%. For the same molecule, the growth in the experiment with CAKI-1 renal was 68.9%; in the experiment on A498 renal it was 49.7%; in the experiment with CCRF-CEM leukemia it was 76.5%; in the experiment on MOLT-4 leukemia, 72.7%; in the experiment on SR leukemia it was 36.3%; in the experiment on RPMI-8226 leukemia, 85%. Further, the growth in the experiment on OVCAR-8 ovarian was 99%; with OVCAR-4 ovarian, 103%; with SK-OV-3 ovarian, 89.3%; in the experiment on IGROV1 ovarian, 68.8%; in the experiment with OVCAR-3 ovarian, 77.2%; in the experiment on NCI/ADR-RES ovarian, 42.5%.
On to `CCN(CC)CCCOc1ccc2c(c1)O/C(=C\c1cccc(OC)c1)C2=O`, for which the growth was 118% in the experiment with SK-MEL-2 melanoma; 97.4% in the experiment with EKVX NSCLC; 87.1% with SN12C renal; 73.8% in the experiment on UO-31 renal; 98.7% in the experiment on TK-10 renal; 99.8% in the experiment with ACHN renal. Moreover, the growth was 87.4% in the experiment on CAKI-1 renal; 72.6% with A498 renal; 102% with CCRF-CEM leukemia; 97.7% with MOLT-4 leukemia; 63.3% with SR leukemia; 96.2% in the experiment with RPMI-8226 leukemia. Besides, the growth is 90.8% in the experiment with OVCAR-8 ovarian; 94.2% in the experiment with OVCAR-4 ovarian; 115% in the experiment on SK-OV-3 ovarian; 97.7% with IGROV1 ovarian; 94.8% with NCI/ADR-RES ovarian.
For `Cn1cc(-c2nnc(-c3cn(C)c4ncccc34)s2)c2ccccc21`, the growth is 79.8% in the experiment on SK-MEL-2 melanoma; 70.7% in the experiment on EKVX NSCLC; 50.3% with SN12C renal; 39% in the experiment with UO-31 renal; 79.9% in the experiment on TK-10 renal; 86.6% in the experiment on ACHN renal. The growth is 47% in the experiment on CAKI-1 renal; 31% in the experiment with A498 renal; 38.3% with CCRF-CEM leukemia; 47.9% in the experiment on MOLT-4 leukemia; 26.5% with SR leukemia; 43.9% with RPMI-8226 leukemia. Moreover, the growth in the experiment on OVCAR-8 ovarian was 90.9%; in the experiment with OVCAR-4 ovarian it was 81%; in the experiment on IGROV1 ovarian, 70.2%; with OVCAR-3 ovarian, 40.1%; with HS 578T breast it was 83.7%; with NCI/ADR-RES ovarian, 48%.

Values taken from PubChem BioAssay (NCI).
